Test results: the supplement of paper PMC6992640
± gives the standard deviation of the averaged measurements.

These molecules were tested on HCI13 (cells of an ER-positive luminal breast cancer xenograft) (assay: cell viability (% of vehicle); higher = less cytotoxic). Conditions: 10 µM; 72 h.
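Note: PDX cells carrying CMV promoter-driven luciferase, viability read as total photon flux per second by IVIS imaging following D-luciferin, vehicle control 0.1% DMSO.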

In order of rising cell viability:
1. Cc1c(F)cc(C(=O)NC2CC2)cc1-c1ccc(C(=O)NCC(C)(C)C)cn1 [Losmapimod]  71 ± 2.2
2. CCCCc1nc(Cl)c(CO)n1Cc1ccc(-c2ccccc2-c2nnn[n-]2)cc1.[K+] [Losartan Potassium (DuP 753)]  82.7 ± 0.98
3. COc1ccc(CN(CCN(C)C)c2ccccn2)cc1.O=C(O)/C=C\C(=O)O [Mepyramine maleate]  85.6 ± 8.7
4. CC(C)(C)C(=O)C(Oc1ccc(Cl)cc1)n1ccnc1 (stereo not given) [Climbazole]  86.4 ± 8.3
5. Cc1nnc(C(=O)NC(C)(C)c2nc(C(=O)NCc3ccc(F)cc3)c(O)c(=O)n2C)o1 [Raltegravir (MK-0518)]  93.4 ± 11
6. CC(Cc1cc2c(c(C(N)=O)c1)N(CCCO)CC2)NCCOc1ccccc1OCC(F)(F)F (stereo not given) [Silodosin]  96.6 ± 16
7. COC(=O)CCc1ccc(OCC(O)CNC(C)C)cc1.Cl (stereo not given) [Esmolol HCl]  96.8 ± 12
8. CCCC(C(=O)OCCN(CC)CC)(c1ccccc1)c1ccccc1.Cl [SKF 525A (hydrochloride)]  103 ± 28
9. Cc1ncc([N+](=O)[O-])n1CCO [Metronidazole]  104 ± 9
10. CCCCCCCCCCCCCCCCO [1-Hexadecanol]  107 ± 84
11. Nc1ccc(C(=O)NCC(=O)[O-])cc1.[Na+] [Sodium 4-amiropparaty Hyalrate]  112 ± 12
12. CCOC(=O)CC(=O)N1CCSC1COc1ccccc1OC (stereo not given) [Moguisteine]  115 ± 9
13. Cc1cc(=O)[nH]c(=S)[nH]1 [Methylthiouracil]  119 ± 2.5
14. COC(=O)C1=COC(O)C2C(CO)=CCC12 (stereo not given) [Genipin]  119 ± 2.7
15. O=C(O)CCNC(=O)c1ccc(/N=N/c2ccc(O)c(C(=O)O)c2)cc1 [Balsalazide]  120 ± 6.3
16. Cl.Clc1ccc2nsnc2c1NC1=NCCN1 [Tizanidine HCl]  125 ± 25
17. CC(COc1ccccc1)N(CCCl)Cc1ccccc1.Cl (stereo not given) [Phenoxybenzamine HCl]  150 ± 8.9
18. Cc1cn(C2CC(O)C(CO)O2)c(=O)[nH]c1=O (stereo not given) [Telbivudine]  164 ± 67

What follows are molecules tested on HCI16 (cells of a triple-negative basal-like breast cancer xenograft) in the same assay as above. Conditions: 10 µM; 72 h.

In order of rising cell viability:
1. Cc1cccc(-c2nn3c(c2-c2ccnc4ccc(C(N)=O)cc24)CCC3)n1  89.8
2. Cn1c(=O)cc(N2CCCC(N)C2)n(Cc2cc(F)ccc2C#N)c1=O (stereo not given) [Trelagliptin]  95.2
3. NC(=O)N1c2ccccc2C=Cc2ccccc21 [Carbamazepine]  99.6
4. c1ccc(-c2ccc(C(c3ccccc3)n3ccnc3)cc2)cc1 (stereo not given) [Bifonazole]  108
5. CCc1nc(N)nc(N)c1-c1ccc(Cl)cc1 [Pyrimethamine]  109
6. C=C[C@]1(C)C[C@@H](OC(=O)CSC2C[C@H]3CC[C@@H](C2)N3C)[C@]2(C)[C@H](C)CC[C@]3(CCC(=O)[C@H]32)[C@@H](C)[C@@H]1O (stereo not given in full) [Retapamulin]  109
7. O=C1CCC(N2C(=O)c3ccccc3C2=O)C(=O)N1 (stereo not given) [Thalidomide]  114
8. CCCN1CCCCC1C(=O)Nc1c(C)cccc1C.Cl.O (stereo not given) [Ropivacaine hydrochloride monohydrate]  117
9. CN(C)CCC(c1ccc(Br)cc1)c1ccccn1.O=C(O)C=CC(=O)O (stereo not given) [Brompheniramine hydrogen maleate]  118
10. O=C(CS(=O)Cc1ccco1)NCC=CCOc1cc(CN2CCCCC2)ccn1 (stereo not given) [Lafutidine]  119
11. Nc1ccc(S(N)(=O)=O)cc1 [Sulfanilamide]  120
12. O=C1NC(=O)[C@@H](c2c[nH]c3ccccc23)[C@H]1c1cn2c3c(cccc13)CCC2 [Tivantinib (ARQ 197)]  125
13. Nc1ccn(C2CCC(CO)O2)c(=O)n1 (stereo not given) [Zalcitabine]  128
14. NCCCCC(NC(CCc1ccccc1)C(=O)O)C(=O)N1CCCC1C(=O)O.O.O (stereo not given) [Lisinopril dihydrate]  130
15. Nc1nccs1 [Aminothiazole]  136
16. CN(CC=CC#CC(C)(C)C)Cc1cccc2ccccc12 [Terbinafine]  139
17. CCC1(O)CC2CN(CCc3c([nH]c4ccccc34)C(C(=O)OC)(c3cc4c(cc3OC)N(C)C3C(O)(C(=O)OC)C(OC(C)=O)C5(CC)C=CCN6CCC43C65)C2)C1 (stereo not given) [vinblastine]  164
